mHTT-CaM PPI inh = mutant huntingtin-calmodulin interaction inhibitors – biochemical, AlphaScreen, primary screen. P42858. AlphaScreen His-mHTT/GST-CaM binding, luminescence. inhibition, % at 15 µM. 190,000 compounds, 3.6% hits;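 also: 0% = both proteins with DMSO and 100% = one protein alone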
Pf apPOL block = Pf-apPOL inhibitors, biochemical, fluorescence; Plasmodium falciparum apicoplast DNA polymerase (apPOL); Recombinant Pf-apPOL, molecular beacon fluorescence, 1.5 h; inhibition, % at 10 µM; 210,000 compounds, 0.25% hits; AID 1794808, 2022
Starred values were filed as active, the others as inactive; · = no result shown. Only some compounds are listed: those with a hit (about 3.6% of all), similar ones and a draw of the others. Rule as the data show it: active = inhibition above about 50%; inactive = the rest.

SMILES | mHTT-CaM PPI inh | Pf apPOL block
Cc1ccc(CNC(=O)Cn2c(=O)n(-c3cc(F)ccc3F)c(=O)c3sccc32)cc1 | -5 | 2
Cc1cccc(NC(=O)C2CCN(c3cnn(Cc4ccccc4)c(=O)c3)CC2)c1 | 4 | -1
Cc1cccc(C2=NN(c3ccccc3)[C@@H](C(=O)N3CCOC3=O)[C@@H]2c2ccc([N+](=O)[O-])cc2)c1 | 54* | -4
CN(C)c1cccc(C(=O)N2CCC(CCOc3ccccc3F)CC2)c1 | 95* | -2
COc1cccc(CNC(=O)c2cc3n(n2)CCCN(Cc2ccc(Cl)cc2)C3=O)c1 | 7 | 25
COc1ccccc1NC(=O)C1Oc2ccc(C)cc2NC1=O (stereo not given) | -10 | -2
COc1ccc(CNC(=O)CN(C)S(=O)(=O)c2ccc3[nH]c4c(c3c2)CCCC4)cc1 | 32 | -2
O=C(CSc1nnc(-c2ccco2)n1-c1ccccc1)Nc1ccccc1 | 14 | 4
CCOC(=O)Cc1ccc(NC(=O)N2CCCC2c2ccc(OC)cc2)cc1 (stereo not given) | 2 | -3
CCCC1CCC2(CC1)CC[C@H]2OC(=O)Nc1ccccc1C (stereo not given in full) | -14 | -5
COc1cc(C2Oc3ccccc3C3CC(c4ccccc4)=NN32)cc(OC)c1OC (stereo not given) | -5 | ·
O=C1C(c2cccnc2)N(CCc2cccs2)C(=O)CN1c1ccccc1 (stereo not given) | 2 | 0
Cc1nn(C)c(C)c1S(=O)(=O)N1CCC(n2c(-c3cccs3)nc3cccnc32)C1 (stereo not given) | 10 | 2
COc1ccccc1[C@H]1C(c2cccc(Cl)c2)=NN(c2ccccc2)[C@@H]1CO | 66* | -9
N=C1NC(=O)/C(=C\c2ccc(-c3cccc(C(F)(F)F)c3)o2)S1 | 43 | -1
CCCn1cc2c3c(cccc31)CN(C(=O)NCc1ccc(OC)cc1)CC2 | 18 | -2
CCN(Cc1ccccc1)S(=O)(=O)c1ccc(C(=O)Nc2nnc(C)o2)cc1 | 74* | -16
O=C1CCCC2=C1C(c1ccc(Cl)cc1)C1C(=O)c3ccccc3C1=N2 (stereo not given) | 66* | 11
CCN1C(=O)c2cccnc2Sc2cc(CNC(=O)c3ccccc3)ccc21 | 7 | -2
COc1cc(C(=O)n2c(C)nc3ccccc32)cc(OC)c1OC | 89* | -12
O=C(c1ccoc1)N1CCCC2(C1)Nc1ccccc1NC2=NC1CCCC1 (stereo not given) | 69* | 4
O=C1NC(=Nc2ccccc2Cl)S/C1=C/c1ccccc1F | 66* | -2
COc1cccc2c1OC1(C)CC2NC(=O)N1c1cccc(C(=O)NCc2ccccc2)c1 (stereo not given) | 7 | -8
O=C1CSC(c2ccc(Cl)cc2)N1c1ccccc1F (stereo not given) | -11 | -1
CCOc1ccc(NS(=O)(=O)c2ccc3[nH]c4c(c3c2)CCCCC4)cc1 | 94* | -6
SMILES | mHTT-CaM PPI inh | Pf apPOL block
COc1ccc(NC(=O)CC(C)C)cc1N1CCCC1=O | -10 | -6
CC1=NN(c2nc(-c3ccccc3)cs2)C(=O)/C1=C/c1ccco1 | 76* | 9
CCCSc1nnc2c(n1)OC(c1ccco1)Nc1ccc(Br)cc1-2 (stereo not given) | 53* | -7
Cc1cc(C)cc(N(CC(=O)Nc2ccc(F)c(Cl)c2)S(C)(=O)=O)c1 | 56* | -1
O=C(c1c(F)cccc1F)N1CCN(c2ccc(Cl)c(Cl)c2)CC1 | 19 | 3
CCOC(=O)c1ccc(NS(=O)(=O)c2ccc3[nH]c4c(c3c2)CCCC4)cc1 | 87* | -1
Cc1ccc(N2NC(=O)/C(=C\c3cccc(Br)c3)C2=O)cc1 | 71* | -1
CCN(CC)C1C(=O)Nc2ccc(Br)cc2C1c1ccccc1Cl (stereo not given) | 94* | 13
CCCS(=O)(=O)NCCc1csc(-c2ccc(OC)c(OC)c2)n1 | 3 | -16
CCS(=O)(=O)N1CCC(c2ccccc2)C1 (stereo not given) | -16 | -6
COc1ccc(OC)c(NS(=O)(=O)c2ccc3c(c2)OCCO3)c1 | -4 | 3
O=C(Nc1ccc(F)c(F)c1)c1ccc(F)c(S(=O)(=O)N2CCCCCC2)c1 | -6 | 30
Cc1ccc(C2CC(c3cccs3)=NN2C(=O)CN(C)C(=O)C2CCCC2)cc1 (stereo not given) | 61* | -1
CC(=O)Nc1ccc(Nc2ncc([N+](=O)[O-])cc2[N+](=O)[O-])cc1 | 8 | 7
Cc1c(Cl)cccc1NC(=O)Cn1ccc2c(=O)[nH]ccc21 | 15 | 14
O=C(CSc1nnc(-c2ccco2)c(-c2ccco2)n1)Nc1ccc(Cl)cc1Cl | 85* | -4
CCOc1ccccc1N(C)S(=O)(=O)c1ccc2[nH]cc(C(=O)N(CC)CC)c(=O)c2c1 | 11 | -8
Cc1ccc(C)c2sc(NC(=O)c3c(F)cccc3F)nc12 | 0 | -2
CCC(=O)N1CCN(c2nc3c(s2)CC(C(=O)N2CCN(CC(C)C)CC2)CC3)CC1 (stereo not given) | 9 | 0
O=c1oc2cc3occ(-c4ccc(Cl)cc4)c3cc2c2c1CCC2 | -2 | 80*
Nc1ccc(S(=O)(=O)NCC(=O)O)cc1 | -16 | -6
COc1ccc(C2CC(C(F)(F)F)n3nc(C(=O)N(C)CCC#N)cc3N2)cc1OC (stereo not given) | 7 | 1
CN(C)n1cccc1C=C(C#N)C(=O)c1cccc(C(F)(F)F)c1 | · | -4
CCCCOc1ccccc1/C=C1\C(=O)Nc2ccc(Br)cc21 | 62* | 3
CCNc1nc(NC(C)C)nc(OCCNS(=O)(=O)c2cc(C)ccc2C)n1 | 0 | -4
SMILES | mHTT-CaM PPI inh | Pf apPOL block
O=C(Nc1nncs1)C1CC(=O)N(CCc2c[nH]c3ccc(Cl)cc23)C1 (stereo not given) | 7 | -2
COc1cc(C=Nc2cccc3c(=O)[nH][nH]c(=O)c23)c([N+](=O)[O-])cc1OC | 13 | -1
CN(CC(=O)NCCC1=CCCCC1)S(=O)(=O)c1ccc2[nH]c3c(c2c1)CCCC3 | 63* | -10
O=C(c1ccccn1)N1CCc2[nH]nc(-c3ccccc3)c2C1 | -4 | -10
COC(=O)c1ccc(CSc2ncnc3c2cnn3-c2ccc(C)cc2C)o1 | -16 | 0
CCCc1cc2c(=O)c(-c3ccc4c(c3)OCCCO4)c(C)oc2cc1OC | 0 | -3
Cc1ccc(NC(=O)CN2C(=O)N/C(=C\c3ccc(Br)s3)C2=O)cc1 | 15 | -5
COc1ccc(OC)c(NC(=O)c2ccnc(N3CCNC(c4ccccc4)C3)c2)c1 (stereo not given) | 34 | -3

Bioassay records (PubChem BioAssay)
